According to PubChem BioAssay (NCATS):
Results filed as inconclusive are left out. The source made the active and inactive calls. Calls come from the whole dose curve; as a rule, active = well fitted curve in the direction sought with a large enough effect; inconclusive = small, poorly fitted or top-dose-only effect, or another doubt; inactive = no such curve, though single readings can be large; an effect the other way counts as inactive or inconclusive. Where a SMILES comes first, the peptide text is derived from it. [ ]: non-standard residue; d: D form. PhLac = O=C(O)[CH](O)Cc1ccccc1; NMeV = CN[CH](C(=O)O)C(C)C

Experiments:
[1] = target: Glutathione peroxidase 1 (Homo sapiens) (UniProt P07203); test: Primary qHTS Assay for Inhibitors of Recombinant Selenoprotein Glutathione Peroxidase 1 (GPX1) (AID 1845191); note: nearly all actives have a fitted effect of over 65% in size; for activity, negative = inhibition: % is set by controls: 0 for no effect and ±100 for the full control effect
Summary of the method: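 Recombinant GPX1 (10 nM final) was preincubated with compound for 30 min at room temperature, then reacted with 1 mM GSH, 0.5 mM CHP, 0.5 mM NADPH and 100 nM glutathione reductase; NADPH fluorescence (340/450 nm) was read at 0 and 15 min.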

[2] = target: Phospholipid hydroperoxide glutathione peroxidase GPX4 (Homo sapiens) (UniProt P36969); test: Primary qHTS Assay for Inhibitors of Recombinant Selenoprotein Glutathione Peroxidase 4 (GPX4) (AID 1845192); note: nearly all actives have a fitted effect of over 65% in size; for activity change, negative = inhibition: series mostly up to about 50 µM; % is set by controls: 0 for no effect and ±100 for the full control effect
Summary of the method: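 GR-coupled readout: 100 nM GR, 1 mM GSH, 0.5 mM NADPH; NADPH fluorescence (ex 340/em 450 nm) read at t=0 and after 15 min RT. GPX4 200 nM, preincubated 30 min with compound; substrate 0.5 mM CHP.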

[3] = target: Luciferin 4-monooxygenase (Photinus pyralis) (UniProt P08659); test: Primary firefly luciferase (FLuc) qHTS assay for identification of artifact compounds. (AID 1845220); note: nearly all actives have a fitted effect of over 60% in size;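 for activity change, negative = inhibition: series mostly up to about 54 µM; plate controls were DMSO vehicle for no effect and no enzyme for full effect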
Summary of the method: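 Reaction readout was CCD-imaged luminescence, taken 5 min after adding 10 nM purified firefly enzyme to compound-treated wells holding 10 uM luciferin and ATP in pH 7.6 buffer.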

[4] = Primary fluorescence-based thiol-reactive (MSTI) qHTS assay for identification of artifact compounds. (AID 1845221); note: nearly all actives have a fitted effect of over 65% in size; note: potency is the fitted concentration of half-maximal effect;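 for activity change, negative = thiol reactive: series mostly up to about 54 µM; thiol-reactive compounds lower the probe fluorescence signal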
Summary of the method: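 Compounds were incubated 1 h at room temperature in the dark with the MSTI probe (4 uM) in PBS pH 7.4, 2% DMSO. Signals were normalized between Acetyl-MSTI and MSTI.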

[5] = test system: Nanoluciferase (engineered Oplophorus gracilirostris luciferase); test: Primary Nanoluciferase (NLuc) qHTS assay for identification of artifact compounds. (AID 1845222);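 note: NLuc secreted into diluted conditioned medium of S16 cells; series mostly up to about 54 µM; 0% = DMSO and -100% = no enzyme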
Summary of the method: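 Concentration-response data were obtained by luminescence after 5 min with Nano-Glo substrate at 1:100. The enzyme was diluted S16 NLuc-expressing cell medium, preincubated with compound for 15 min at RT. Curves were fitted with a 4-parameter Hill model.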

[6] = Primary redox qHTS assay for identification of artifact compounds. (AID 1845223);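 note: 0% = DMSO and 100% = reference compound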
Summary of the method: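 Amplex Red (25 uM) and HRP (250 mU/mL) in HBSS, with compounds for 15 min, then 250 uM DTT for 30 min, room temperature, dark. Fluorescence 525/598 nm read; normalized to DMSO and 10 uM DA3003; Hill fit.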

Phospholipid hydroperoxide glutathione peroxidase GPX4 (Homo sapiens), sequence (P36969 whole entry, looked up): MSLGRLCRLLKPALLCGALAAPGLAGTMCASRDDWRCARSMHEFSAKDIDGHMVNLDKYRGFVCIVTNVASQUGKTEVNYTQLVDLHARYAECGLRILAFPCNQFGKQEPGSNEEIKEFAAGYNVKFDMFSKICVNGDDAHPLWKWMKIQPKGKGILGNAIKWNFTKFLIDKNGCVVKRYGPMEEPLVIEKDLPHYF
Glutathione peroxidase 1 (Homo sapiens), sequence (P07203 whole entry, looked up): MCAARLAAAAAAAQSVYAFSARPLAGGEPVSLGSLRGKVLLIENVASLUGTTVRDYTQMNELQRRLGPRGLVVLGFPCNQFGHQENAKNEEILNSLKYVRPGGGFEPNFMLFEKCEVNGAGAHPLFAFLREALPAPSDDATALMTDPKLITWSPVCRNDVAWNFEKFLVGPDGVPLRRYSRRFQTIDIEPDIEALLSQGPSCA

CC(C)C(C(=O)N1CCCC1C(=O)O)N(C)C(=O)C(O)Cc1ccccc1 (configuration not stated) (H-[PhLac]-[NMeV]-Pro-OH; configuration not given here)
inactive: Potency [1] | Potency [2] | Potency [3] | Potency [4] | Potency [5] | Potency [6]

CC1(C)CCCC2(C)C1C(O)C=C(CO)C2(O)C(=O)O (configuration not stated)
inactive: Potency [1] | Potency [2] | Potency [3] | Potency [4] | Potency [5] | Potency [6]

CC1(C)CC2C3=CCC4C5(C)CCC(OC6OC(C(=O)O)C(O)C(O)C6OC6OC(CO)C(O)C(O)C6OC6OC(CO)C(O)C(O)C6O)C(C)(CO)C5CCC4(C)C3(C)CCC2(C)C(OC2OCC(O)C(OC3OC(CO)C(O)C(O)C3O)C2O)C1O (configuration not stated)
inactive: activity, negative = inhibition [1] -11.2% [at 9.52 µM] | activity change, negative = inhibition [2] -2.61% [at 9.73 µM] | activity change, negative = inhibition [3] -3.45% [at 11.6 µM] | activity change, negative = thiol reactive [4] 89.2% [at 11.5 µM] | activity, negative = inhibition [5] 2.9% [at 11.6 µM] | redox activity (% of DA3003) [6] 10.1% [at 11.5 µM]

CC1=CC(=O)C[C@H]2[C@@H]1CC[C@@H](C)[C@]21CO[C@H](c2ccoc2)C1=O
inactive: Potency [1] | Potency [2] | Potency [3] | Potency [4] | Potency [5] | Potency [6]

CC(C)CNC(=O)/C=C/CCCCc1ccc2c(c1)OCO2
inactive: Potency [1] | Potency [2] | Potency [3] | Potency [4] | Potency [5] | Potency [6]

COC1CC(=O)C23C(=O)NC(CC(C)C)C2C(C)C(C)=CC3/C=C(\C)CCC1O (configuration not stated)
inactive: Potency [1] | Potency [2] | Potency [3] | Potency [4] | Potency [5] | Potency [6]

CC1CC(O)CC(C)(C)C1(O)CCO (configuration not stated)
inactive: Potency [1] | Potency [2] | Potency [3] | Potency [4] | Potency [5] | Potency [6]

FC(F)(F)c1cc(C(F)(F)F)c2ccc3nc(-c4nnco4)cn3c2n1
inactive: Potency [1] | Potency [2] | Potency [3] | Potency [4] | Potency [5] | Potency [6]

C[C@H]1CC[C@@]2(OC1)O[C@H]1CC3C4CC=C5C[C@H](O)C[C@@H](O[C@@H]6O[C@@H](C)[C@H](O)[C@@H](O)[C@H]6O[C@@H]6O[C@@H](C)[C@H](O)[C@@H](O)[C@H]6O)[C@]5(C)C4CC[C@]3(C)[C@H]1[C@@H]2C (some centres not stated)
inactive: Potency [1] | Potency [2] | Potency [3] | Potency [4] | Potency [5] | Potency [6]

CC1CCC2(C)C(CC(O)C(O)C23CO3)C1(C)CCC1=CC(=O)OC1O (configuration not stated)
inactive: Potency [1] | Potency [2] | Potency [3] | Potency [4] | Potency [5] | Potency [6]

COC1=CC(=O)O[C@@H](CCc2ccccc2)[C@@H]1O
inactive: Potency [1] | Potency [2] | Potency [3] | Potency [4] | Potency [5] | Potency [6]

O=C1NCc2nc3ccccc3c(=O)n2C1Cc1c[nH]c2ccccc12 (configuration not stated)
inactive: Potency [1] | Potency [2] | Potency [3] | Potency [4] | Potency [5] | Potency [6]

CC(C)(O)C1=CCC23COC(C2)C(O)(C(=O)O)CCC13 (configuration not stated)
inactive: Potency [1] | Potency [2] | Potency [3] | Potency [4] | Potency [5] | Potency [6]

CC[C@H]1OC(=O)C[C@@H](O)[C@H](C)[C@@H](O[C@@H]2O[C@H](C)[C@@H](O)[C@H](N(C)C)[C@H]2O)[C@@H](CCN2C[C@H](C)C[C@H](C)C2)C[C@@H](C)C(=O)/C=C/C(C)=C/[C@@H]1CO[C@@H]1O[C@H](C)[C@@H](O)[C@@H](OC)[C@H]1OC
inactive: Potency [1] | Potency [2] | Potency [3] | Potency [4] | Potency [5] | Potency [6]

C=C(C(=O)O)C1CCC(C)C2CCC(=O)OC2(C)C1 (configuration not stated)
inactive: Potency [1] | Potency [2] | Potency [3] | Potency [5] | Potency [6]
active: Potency [4] 11.9 µM

COc1cc([C@H]2OC[C@@H]3[C@@H](c4ccc(O[C@@H]5O[C@H](CO)[C@@H](O)[C@H](O)[C@H]5O)c(OC)c4)OC[C@]23O)ccc1O
inactive: Potency [1] | Potency [2] | Potency [3] | Potency [4] | Potency [5] | Potency [6]

CN[C@@H]1[C@@H](O)[C@@H](O[C@@H]2[C@@H](O)[C@H](O[C@H]3O[C@H](CN)[C@@H](O)[C@H](O)[C@H]3O)[C@@H](N)C[C@H]2NC(=O)[C@@H](O)CN)OC[C@]1(C)O
inactive: Potency [1] | Potency [2] | Potency [3] | Potency [4] | Potency [5] | Potency [6]

C=C1[C@H]2[C@H](O[C@@H]3O[C@H](COC(=O)/C=C/c4cc(OC)c(O)c(OC)c4)[C@@H](O)[C@H](O)[C@H]3O)OC=C(C(=O)O)[C@H]2C[C@@H]1O
inactive: Potency [1] | Potency [2] | Potency [3] | Potency [5] | Potency [6]
active: Potency [4] 7.07 µM

C=C1CCC[C@]2(C)C[C@]3(O)OC(=O)C(C)=C3C[C@@H]12
inactive: Potency [1] | Potency [2] | Potency [3] | Potency [4] | Potency [5] | Potency [6]

CC(=O)OC(CSC1CCC(=O)OC(C)CCC(=O)C1)C(=O)O (configuration not stated)
inactive: Potency [1] | Potency [2] | Potency [3] | Potency [4] | Potency [5] | Potency [6]

CC[C@H]1OC(=O)[C@H](C)[C@@H](OC2C[C@@](C)(OC)[C@@H](O)[C@H](C)O2)[C@H](C)[C@@H](OC2O[C@H](C)C[C@H](NC)[C@H]2O)[C@](C)(O)C[C@@H](C)CN(C)[C@H](C)[C@@H](O)[C@]1(C)O (some centres not stated)
inactive: Potency [1] | Potency [2] | Potency [3] | Potency [4] | Potency [5] | Potency [6]

Cc1c(CN(C)C(=O)/C=C/c2cnc3c(c2)CCC(=O)N3)oc2ccccc12
inactive: Potency [1] | Potency [2] | Potency [3] | Potency [4] | Potency [5] | Potency [6]

CC(=O)O[C@@]1(C)C[C@@H](O)[C@]2(O)C=CO[C@@H](O[C@@H]3O[C@H](CO)[C@@H](O)[C@H](O)[C@H]3O)[C@@H]21
inactive: Potency [1] | Potency [2] | Potency [3] | Potency [4] | Potency [5] | Potency [6]

C[C@]12CCC[C@](C)(C(=O)O)C1CCC13C=C(CO)C(CCC12)C3 (some centres not stated)
inactive: Potency [1] | Potency [2] | Potency [3] | Potency [4] | Potency [5] | Potency [6]

CN1CCC(c2c[nH]c3ccc(NC(=O)c4ccc(F)cc4)cc23)CC1
inactive: Potency [1] | Potency [2] | Potency [3] | Potency [4] | Potency [5] | Potency [6]

CCOc1ccc(-c2ccc(Cn3c(CC(C)(C)C(=O)O)c(SC(C)(C)C)c4cc(OCc5ccc(C)cn5)ccc43)cc2)cn1
inactive: Potency [1] | Potency [2] | Potency [3] | Potency [4] | Potency [5] | Potency [6]

CC(=O)C1CCC2(C)C3=C(CCC12C)C1(C)CCC(=O)C(C)(C)C1CC3 (configuration not stated)
inactive: Potency [1] | Potency [2] | Potency [3] | Potency [4] | Potency [5] | Potency [6]

CC12CC34C=CC(=O)C(C)(CCC(=O)O)C3C(CC1C4)O2 (configuration not stated)
inactive: Potency [1] | Potency [2] | Potency [3] | Potency [4] | Potency [5] | Potency [6]

CC(=O)O[C@@H]1[C@H](O[C@@H]2O[C@H](CO)[C@@H](O)[C@H](O)[C@H]2O)[C@@H](O[C@@H]2O[C@@H](C)[C@H](O)[C@@H](O[C@@H]3O[C@H](CO)[C@@H](O)[C@H](O)[C@H]3O)[C@H]2O)[C@H](OC(=O)C23CCC4(C)C(=CCC5C6(C)CC(O)C(O[C@@H]7O[C@H](C(=O)O)[C@@H](O)[C@H](O)[C@H]7O)C(C)(C(=O)O)C6CCC54C)C2CC(C)(C)CC3O)O[C@@H]1C (some centres not stated)
inactive: outcome [1] inactive [at 9.52 µM] | activity change, negative = inhibition [2] 1.73% [at 9.73 µM] | outcome [3] inactive [at 11.6 µM] | activity change, negative = thiol reactive [4] 205% [at 11.5 µM] | activity, negative = inhibition [5] 0% [at 11.6 µM] | redox activity (% of DA3003) [6] 12.9% [at 11.5 µM]

CC1=CC(=O)CC(C)(C)C1CCC(C)OC1OC(COC(=O)c2cc(O)c(O)c(O)c2)C(O)C(O)C1O (configuration not stated)
inactive: Potency [1] | Potency [2] | Potency [3] | Potency [5] | Potency [6]
active: Potency [4] 1.16 µM

C[C@@H](Nc1cc(NS(=O)(=O)N2CCC2)nc(SCc2cccc(F)c2F)n1)[C@@H](O)CO
inactive: Potency [1] | Potency [2] | Potency [3] | Potency [4] | Potency [5] | Potency [6]

CCC/C=C/C(=O)O[C@H]1CC(C)(C)CC2[C@]13[C@H](O)O[C@@]21CCC2[C@@]4(C)CC[C@H](O[C@@H]5O[C@H](C(=O)O)[C@@H](O)[C@H](O[C@@H]6O[C@H](CO)[C@H](O)[C@H](O)[C@H]6O[C@@H]6O[C@@H](C)[C@H](O)[C@@H](O)[C@H]6O[C@@H]6OC[C@](O)(CO)[C@H]6O)[C@H]5O[C@@H]5O[C@H](CO)[C@H](O)[C@H](O)[C@H]5O)C(C)(C)C4CC[C@@]2(C)[C@]1(C)C[C@H]3OC(C)=O (some centres not stated)
inactive: outcome [1] inactive [at 9.52 µM] | activity change, negative = inhibition [2] -8.75% [at 9.73 µM] | outcome [3] inactive [at 11.6 µM] | activity change, negative = thiol reactive [4] 179% [at 11.5 µM] | activity, negative = inhibition [5] 4.57% [at 11.6 µM] | redox activity (% of DA3003) [6] -2.32% [at 11.5 µM]

CC(c1c[nH]c2ccccc12)C(O)C(=O)O (configuration not stated)
inactive: Potency [1] | Potency [2] | Potency [3] | Potency [5] | Potency [6]
active: Potency [4] 10.6 µM

CC1(C)CC[C@]2(C(=O)O)CC[C@]3(C)C(=CCC4[C@@]5(C)C[C@@H](O)[C@H](O)C(C)(C)C5CC[C@]43C)[C@@H]2[C@@H]1O (some centres not stated)
inactive: Potency [1] | Potency [2] | Potency [3] | Potency [4] | Potency [5] | Potency [6]

Nc1c(Br)cc(Br)cc1CNC1CCC(O)CC1 (configuration not stated)
inactive: Potency [1] | Potency [2] | Potency [3] | Potency [4] | Potency [5] | Potency [6]

C=C(C(=O)O)[C@@H]1CC=C2CCC[C@H](C)[C@@]2(C)C1
inactive: Potency [1] | Potency [2] | Potency [3] | Potency [4] | Potency [5] | Potency [6]

O=C(O[C@H]1[C@@H]2C[C@@H]3OC[C@@](O)([C@H]2[C@H](O[C@@H]2O[C@H](CO)[C@@H](O)[C@H](O)[C@H]2O)O3)[C@@H]1O)c1ccccc1
inactive: Potency [1] | Potency [2] | Potency [3] | Potency [5] | Potency [6]
active: Potency [4] 5.19 µM
